According to the supplement of paper PMC6555819:

Assays:
Assay in all cases: PBM binding z-score (relative to random genomic background probes); higher = stronger binding; sequences stand for … in GC…GCGATTGACAGCGTAGAATGAAGG
[1] = tested on: FXR:RXRa (NR concentration 270 nM, RXRa partner concentration 90 nM)
In short: (§1)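 Probes were double-stranded and carried 34-nt variable regions with direct-repeat seeds, single-nucleotide variants, half-site ablations and random human genomic background sequences, printed on custom Agilent 4×180K protein-binding microarrays. Arrays were incubated 1 h with ligand-free nuclear receptor dimers in PBS pH 7.4, 2% milk, 0.02% Triton X-100, 1 mM DTT, 0.2 mg/mL BSA and 0.4 mg/ml salmon testes DNA. Antibodies against each partner (one per run) detected binding, and scanned fluorescence was regression-normalized. Binding z-scores use the random background probes as reference.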

[2] = tested on: LXRa:RXRa (NR concentration 270 nM, RXRa partner concentration 90 nM)
In short: as §1

[3] = tested on: LXRa homodimer (NR concentration 270 nM)
In short: as §1

[4] = tested on: LXRb homodimer (NR concentration 270 nM)
In short: as §1

[5] = tested on: PPARa:RXRa (NR concentration 270 nM, RXRa partner concentration 90 nM)
In short: as §1

[6] = tested on: PPARg:RXRa (NR concentration 180 nM, RXRa partner concentration 90 nM)
In short: as §1

[7] = tested on: PPARg:RXRa 270nM:90nM, anti-RXR (NR concentration 270 nM, RXRa partner concentration 90 nM)
In short: as §1

[8] = tested on: PPARg:RXRa 30nM:10nM, anti-RXR (NR concentration 30 nM, RXRa partner concentration 10 nM)
In short: as §1

[9] = tested on: PPARg:RXRa 90nM:30nM, anti-RXR (NR concentration 90 nM, RXRa partner concentration 30 nM)
In short: as §1

[10] = tested on: LXRb:RXRa (NR concentration 270 nM, RXRa partner concentration 90 nM)
In short: as §1

Sequence | PBM binding z-score [1] | PBM binding z-score [2] | PBM binding z-score [3] | PBM binding z-score [4] | PBM binding z-score [5] | PBM binding z-score [6] | PBM binding z-score [7] | PBM binding z-score [8] | PBM binding z-score [9] | PBM binding z-score [10]
CCTACTGGGCCACGAAAGGGCATTGATTCAGTGA | -0.208 | 0.621 | -0.166 | -1.21 | 1.7 | 1.78 | 1.95 | 0.197 | 0.806 | 
GCTTACGGGTCAAAAGTTATAGCATGAATAGAAT | 5.09 | 3.43 | 0.0533 | 0.409 | 5.64 | 6.49 | 6.55 | 4.03 | 6.2 | 
CCTACTGGGCCATTAAGAGGTCATTGATCATATG | 2.62 | 4.19 | 6.58 | 0.0638 | 3.94 | 2.19 | 3.06 | 0.745 | 2 | 
CCTAGTTGGTCAGGGGGTCACACACCGGATATGA | 4.51 | 4.01 | 1.32 | 7.75 | 5.36 | 5.04 | 5.76 | 2.89 | 4.92 | 
CGTCCAAGGTCAAAGGTCAGCGAAGAGATGACGG | 8.78 | 7.06 | 3.38 | 1.66 | 7.31 | 11 | 8.69 | 8.19 | 9.49 | 
CCTAGATGGTCAGGAGGTCACACACCGGATATGA | 3.84 | 3.42 | 2 | 0.565 | 4.14 | 3.01 | 3.58 | 1.24 | 2.41 | 
AGTCAAAGTTCATCAAGGTAACGTAAGATATGCT | 6.08 | 5.78 | 4.24 | 1.31 | 4.64 | 6.46 | 6.38 | 3.52 | 5.75 | 
ATATGTAGGTTAGCTGGAGTCATTCAGACTAGGC | 0.00563 | 1.28 | -0.0336 | 0.0591 | 2.34 | 3 | 2.47 | 0.982 | 1.63 | 
AATACAGGGTGATCGTAGGCCAGAGTACGCACAG | -0.0324 | 0.162 | -0.234 | -0.0404 | 0.576 | 1.2 | 0.407 | 0.131 | 0.149 | 
CGTCCAAGGTAAATGCTAGGTCAGTGAAAGCATT | 0.57 | 1.38 | 0.935 | -0.419 | 0.673 | -0.228 | -0.117 | -0.486 | -0.493 | 
ATATGTAGGTTATCGGGTCATTCATTTTGCGCAT | 3.17 | 3.12 | 1.9 | 1.4 | 5.09 | 7.3 | 6.11 | 3.77 | 5.76 | 
ATCGAAAGGTCGTGAGGTGAGTTTACAGAAAGGC | 5.54 | 4.05 | 0.339 | 0.313 | 5.21 | 4 | 4.18 | 1.98 | 3.05 | 
AGAATGAGGTTACCAAAGATCAGTGAAACGCTTG | 1.73 | 6.11 | 0.0874 | -0.00616 | 3.4 | 2.6 | 2.57 | 1.19 | 2.06 | 
CCTACTGGGCAAAAAAGGTCATTGATGCCGATAA | 3.26 | 4.69 | 3.15 | -0.0939 | 4.85 | 1.45 | 2.78 | 0.775 | 1.99 | 
CTATGTAGGTTAAGGGGGTCATTGAGTTTGAAAG | 5.19 | 4.98 | 2.68 |  |  | 8.96 | 7.92 | 5.98 | 8.13 | 6.12
ACTCGGAGGACAAAGGTAAGAGCTACGCCAGTGA | -0.107 | -0.113 | -0.383 | -0.762 | 1.12 | 2.52 | 3.87 | 1.74 | 3.83 | 
